Measured values from PubChem BioAssay (NCI).
This is part of a sample that, as a whole, favours compounds with a hit. Of some 83,000 tested, about 20% had one in any assay.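 Step 1: grow cells in 96-well plates. Step 2: add test compound at a single concentration. Step 3: incubate 48 h. Step 4: record percent growth.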 The source made the active and inactive calls. How the source made its calls: active means growth percent below 10; inactive means the rest.

Columns and labels:
Assay in all cases: NCI-60 one-dose screen, 48 h (100 = growth as untreated, 0 = no growth, -100 = all killed)
Details in all cases: 10 µM unless noted
HCT-15 colon = system: HCT-15 colon
HT29 colon = system: HT29 colon
SNB-75 CNS = system: SNB-75 CNS
SNB-19 CNS = system: SNB-19 CNS
U251 CNS = system: U251 CNS
PC-3 prostate = system: PC-3 prostate
SK-MEL-5 melanoma = system: SK-MEL-5 melanoma
UACC-62 melanoma = system: UACC-62 melanoma
LOX IMVI melanoma = system: LOX IMVI melanoma
SK-MEL-28 melanoma = system: SK-MEL-28 melanoma

Measured: growth

COc1ccccc1Nc1nnc(-c2c[nH]c3ccccc23)o1
active: HT29 colon 7.44% | U251 CNS 4.61% | SK-MEL-5 melanoma -32.7% | LOX IMVI melanoma 7.77%
inactive: HCT-15 colon 11.5% | SNB-75 CNS 44% | SNB-19 CNS 43.4% | PC-3 prostate 16.4% | UACC-62 melanoma 22.9% | SK-MEL-28 melanoma 49.2%

CCCCCCCCc1ccc(C(=O)Nc2cccc(O)c2)cc1
inactive: HCT-15 colon 47.4% | HT29 colon 78.7% | SNB-75 CNS 103% | SNB-19 CNS 83% | U251 CNS 77.5% | PC-3 prostate 52.4% | SK-MEL-5 melanoma 46.6% | UACC-62 melanoma 69.4% | LOX IMVI melanoma 64.7% | SK-MEL-28 melanoma 83.4%

CN(C)c1nc(NCCNS(=O)(=O)c2ccc(C(=O)/C=C/c3ccccc3)cc2)nc(N2CCOCC2)n1
active: HCT-15 colon -45.3% | HT29 colon 3.67% | LOX IMVI melanoma -63.1%
inactive: SNB-75 CNS 73.2% | SNB-19 CNS 77% | U251 CNS 44% | PC-3 prostate 59.6% | SK-MEL-5 melanoma 83.5% | UACC-62 melanoma 72.8% | SK-MEL-28 melanoma 88%

Nc1nn2c(-c3cc4cc(Br)ccc4oc3=O)ccnc2c1N=Nc1ccc(Br)cc1
inactive: HCT-15 colon 31.8% | HT29 colon 28.8% | PC-3 prostate 47.7% | SK-MEL-5 melanoma 22.7% | UACC-62 melanoma 48.9% | LOX IMVI melanoma 18% | SK-MEL-28 melanoma 20.5%
active: SNB-75 CNS 7.89% | SNB-19 CNS -1.72% | U251 CNS 6.85%

NS(=O)(=O)c1ccc(Nc2nc(N/N=C/c3cc(Br)c(O)c(Br)c3)nc(Nc3ccccc3)n2)cc1
active: SK-MEL-5 melanoma -26.6% | UACC-62 melanoma -26.6% | LOX IMVI melanoma -23.5%
inactive: HCT-15 colon 80.5% | HT29 colon 32.1% | SNB-75 CNS 25.7% | SNB-19 CNS 14.9% | U251 CNS 27.6% | PC-3 prostate 57.7% | SK-MEL-28 melanoma 34.4%

O=C(Nc1ccc(S(=O)(=O)N2CCCCC2)cc1)C(Cl)Cl
inactive: HCT-15 colon 103% | HT29 colon 109% | SNB-75 CNS 103% | SNB-19 CNS 93.7% | U251 CNS 98% | PC-3 prostate 107% | SK-MEL-5 melanoma 105% | UACC-62 melanoma 106% | LOX IMVI melanoma 100% | SK-MEL-28 melanoma 130%

O=C(Nc1ccc(-c2ccc3c(c2)NC(=O)/C3=C\c2ccc[nH]2)cc1)Nc1ccc(Cl)c(C(F)(F)F)c1
inactive: HCT-15 colon 26.5% | HT29 colon 17.4% | SNB-75 CNS 38.5% | SNB-19 CNS 72.9% | U251 CNS 37.9% | PC-3 prostate 39.5% | SK-MEL-5 melanoma 49.3% | UACC-62 melanoma 31.7% | LOX IMVI melanoma 46.9% | SK-MEL-28 melanoma 47.7%

COC(=O)c1cc(C(C)=O)n2c3ccccc3c3ccccc3c12
active: SNB-75 CNS -12.2%
inactive: HCT-15 colon 71.3% | HT29 colon 92.6% | SNB-19 CNS 42.9% | U251 CNS 80.6% | PC-3 prostate 56.5% | SK-MEL-5 melanoma 21.9% | UACC-62 melanoma 67% | LOX IMVI melanoma 64.7% | SK-MEL-28 melanoma 92.4%

Fc1ccc(N2CC(Cn3c(C(F)(F)F)cc4c(Cl)ncnc43)C2)c(F)c1
inactive: SNB-75 CNS 24.6% | SK-MEL-5 melanoma 88.9%
active: HCT-15 colon -76.5% | HT29 colon -59.4% | SNB-19 CNS -39.1% | U251 CNS -26.6% | PC-3 prostate 0.119% | UACC-62 melanoma 6.55% | LOX IMVI melanoma -93.6% | SK-MEL-28 melanoma -89.8%

COc1ccc2c(c1)C(=O)N(C)C2C1c2c(cc3c(c2OC)OCO3)CCN1C (stereo not given)
inactive: HCT-15 colon 22.5% | HT29 colon 33.2% | SNB-75 CNS 37.3% | SNB-19 CNS 49.1% | U251 CNS 42.7% | PC-3 prostate 46.9% | SK-MEL-5 melanoma 24.9% | UACC-62 melanoma 26.8% | LOX IMVI melanoma 46.7% | SK-MEL-28 melanoma 55.9%

COc1ccc(-c2cc(-c3cc(C(C)C)c(O)cc3C)nn2-c2ccc(S(N)(=O)=O)cc2)cc1
active: HCT-15 colon 3.06% | SNB-75 CNS -0.16%
inactive: HT29 colon 88.4% | SNB-19 CNS 30% | U251 CNS 14.4% | PC-3 prostate 49.3% | SK-MEL-5 melanoma 48.6% | UACC-62 melanoma 21.5% | LOX IMVI melanoma 22.6% | SK-MEL-28 melanoma 58.8%

Cc1ccc(C(C(=O)NC2CCCCC2)N(Cc2ccccc2Cl)C(=O)c2ccc(CN3CCOCC3)o2)o1 (stereo not given)
inactive: HCT-15 colon 98.3% | HT29 colon 95.4% | SNB-75 CNS 80.2% | SNB-19 CNS 85.6% | U251 CNS 103% | PC-3 prostate 78.5% | SK-MEL-5 melanoma 83.4% | UACC-62 melanoma 66.2% | LOX IMVI melanoma 87% | SK-MEL-28 melanoma 114%

COc1ccc2[nH]c(O)c(N=Nc3nc(-c4ccccc4)cs3)c2c1
active: SNB-75 CNS -1.94% | U251 CNS -31%
inactive: HCT-15 colon 24.9% | HT29 colon 50.5% | SNB-19 CNS 20% | PC-3 prostate 16% | SK-MEL-5 melanoma 68.8% | UACC-62 melanoma 30.8% | LOX IMVI melanoma 14.3% | SK-MEL-28 melanoma 45%

COc1cccc(/C=C/c2nc3ccccc3c(=O)n2CC(=O)Nc2ccccc2)c1
inactive: HCT-15 colon 67.8% | HT29 colon 58.5% | SNB-19 CNS 40.4% | PC-3 prostate 76.1% | SK-MEL-5 melanoma 73.6% | UACC-62 melanoma 67.2% | LOX IMVI melanoma 26.8% | SK-MEL-28 melanoma 76.5%
active: SNB-75 CNS -35.9% | U251 CNS 7.15%

COc1ccc(Nc2nnc(-c3c[nH]c4ccccc34)o2)cc1
inactive: HCT-15 colon 69% | HT29 colon 106% | SNB-75 CNS 78.8% | SNB-19 CNS 95.2% | U251 CNS 97.6% | PC-3 prostate 78.6% | SK-MEL-5 melanoma 90.6% | UACC-62 melanoma 82.2% | LOX IMVI melanoma 71.6% | SK-MEL-28 melanoma 107%

CN(C)CCCNC(=S)Nc1ccc(/C=C/c2ccc(Cl)cc2)cc1
active: HCT-15 colon -93.8% | HT29 colon -51.4% | SNB-75 CNS 8.9% | SNB-19 CNS -35.2% | U251 CNS -2.11% | PC-3 prostate -35.3% | SK-MEL-5 melanoma -98.6% | UACC-62 melanoma -82.3% | LOX IMVI melanoma -64.5% | SK-MEL-28 melanoma -97.6%

CN(C)c1nc(NCCNS(=O)(=O)c2ccc(C(=O)/C=C/c3ccc(F)cc3)cc2)nc(N2CCOCC2)n1
active: HCT-15 colon -29.8% | HT29 colon -79.7% | U251 CNS -86.1% | LOX IMVI melanoma -97.6%
inactive: SNB-75 CNS 58.5% | SNB-19 CNS 67.9% | PC-3 prostate 49.2% | SK-MEL-5 melanoma 66.1% | UACC-62 melanoma 55.2% | SK-MEL-28 melanoma 97.2%

Cc1nc2sccn2c1-c1nnc(SCc2ccccc2)o1
inactive: HCT-15 colon 89.2% | HT29 colon 85.6% | SNB-75 CNS 106% | SNB-19 CNS 80.6% | U251 CNS 82.8% | PC-3 prostate 82% | SK-MEL-5 melanoma 90% | UACC-62 melanoma 80.2% | LOX IMVI melanoma 92.7% | SK-MEL-28 melanoma 94.8%

COc1ccc(N=Nc2c(N)nn3c(-c4cc5ccccc5oc4=O)ccnc23)cc1
inactive: HCT-15 colon 64.9% | HT29 colon 50.7% | SNB-75 CNS 33.6% | SNB-19 CNS 19.8% | U251 CNS 28.5% | PC-3 prostate 70.7% | SK-MEL-5 melanoma 24% | UACC-62 melanoma 47.7% | LOX IMVI melanoma 57.2% | SK-MEL-28 melanoma 45.4%

CCN1CCN(Cc2ccc(C(=O)Nc3cccc(Nc4ccc5c(OC)cccc5n4)c3)cc2C(F)(F)F)CC1
active: HCT-15 colon -83.3% | HT29 colon -67.6% | SNB-75 CNS -89.7% | SNB-19 CNS -99.7% | U251 CNS -80.9% | PC-3 prostate -38.6% | SK-MEL-5 melanoma -99.2% | UACC-62 melanoma -95.1% | LOX IMVI melanoma -92.1% | SK-MEL-28 melanoma -100%

COc1ccc(/C=C/c2nc3ccccc3n3c(-c4cccc([N+](=O)[O-])c4)nnc23)cc1
active: HCT-15 colon -80.7% | HT29 colon -59.5% | SNB-75 CNS -2.16% | U251 CNS -64.5% | PC-3 prostate 5.23% | SK-MEL-5 melanoma -95.4% | UACC-62 melanoma -83.1% | LOX IMVI melanoma -77.3% | SK-MEL-28 melanoma -47.1%
inactive: SNB-19 CNS 15%

C/C(=N/O)c1ccc(NC(=O)CSc2nnc(-c3ccc(-c4nc5ccc(Cl)cc5[nH]4)cc3)o2)cc1
inactive: HCT-15 colon 78.1% | HT29 colon 31.4%
active: SNB-75 CNS -27.5% | SNB-19 CNS -86.7% | U251 CNS -95.8% | PC-3 prostate -22.4% | SK-MEL-5 melanoma -60.4% | UACC-62 melanoma -86.6% | LOX IMVI melanoma -100% | SK-MEL-28 melanoma -100%

CCOC(=O)/C(F)=C/C1CC1C(c1ccccc1)c1ccccc1 (stereo not given)
inactive: HCT-15 colon 67% | HT29 colon 80.6% | SNB-75 CNS 90.4% | SNB-19 CNS 95.9% | U251 CNS 109% | PC-3 prostate 78.8% | SK-MEL-5 melanoma 88.9% | UACC-62 melanoma 65.1% | LOX IMVI melanoma 84.9% | SK-MEL-28 melanoma 103%

CS(=O)(=O)Nc1cc(-c2ccc3ncnc(N4CCc5cc(F)c(Cl)cc54)c3c2)cnc1Cl
active: HCT-15 colon 7.55% | SNB-75 CNS -17.7% | SK-MEL-5 melanoma -72.8% | UACC-62 melanoma -43.2% | LOX IMVI melanoma -29.2% | SK-MEL-28 melanoma -0.47%
inactive: HT29 colon 19.7% | SNB-19 CNS 27% | U251 CNS 17.8% | PC-3 prostate 12.9%

N#Cc1ccc(C(=O)NNC(=O)CSc2nc3sc4c(c3c(=O)n2-c2ccc(Cl)cc2)CCCC4)cc1
active: UACC-62 melanoma 4.59%
inactive: HCT-15 colon 51.2% | HT29 colon 56% | SNB-75 CNS 86.7% | SNB-19 CNS 51.5% | U251 CNS 15.9% | PC-3 prostate 67% | SK-MEL-5 melanoma 38.5% | LOX IMVI melanoma 39.7% | SK-MEL-28 melanoma 27.8%
